About 83,000 compounds went through this panel and 20% of them were active in at least one assay; those are over-represented in the sample as a whole.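 Values shown are percent growth following 48 h exposure of cells in 96-well plates to a single concentration of compound; below 10 was considered active.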 Calls of active or inactive are those of the source.
System: OVCAR-4 ovarian
Assay: NCI-60 one-dose screen, 48 h (100 = growth as untreated, 0 = no growth, -100 = all killed)
Settings: 10 µM unless noted

SMILES	growth
COC1=C(OC)C(=O)C(SC/C=C(\C)CCCC(C)CCCC(C)CCCC(C)C)=CC1=O (stereo unspecified)	27.9% (inactive)
COc1ccc(Br)c2c1C(=O)CC2	107% (inactive)
N#C/C(=C\c1ccc(C#N)cc1)C(=O)c1ccccc1	98.7% (inactive)
CN1CCCN(C(c2ccccc2)c2ccc(Cl)cc2)CC1 (stereo unspecified)	84.2% (inactive)

System: SK-OV-3 ovarian
Assay: as above
Settings: 10 µM unless noted

SMILES	growth
CCOC(=O)/C(C#N)=C\c1c[nH]c2ccccc12	96.2% (inactive)
CC(=O)N(C)N=Nc1ccc(C)cc1	110% (inactive)
COc1cc(C(=O)N2CCN(c3ccccc3)CC2)c2ccccc2n1	5.77% (active)
CCOC(=O)c1ccc(NC(=O)Nc2nccs2)cc1	10.8% (inactive)
O=c1n(CC2CO2)c(=O)n(CC2CO2)n1CC1CO1 (stereo unspecified)	49.2% (inactive)
CCCCCCCCCCCCSC1=C(Cl)C(=O)C(OC)=C(OC)C1=O	79.9% (inactive)
Cc1ccc(N2C(=O)c3cccc4c(N)c(S(=O)(=O)O)cc(c34)C2=O)cc1	106% (inactive)
Oc1cccnc1CN1CCCC1	103% (inactive)
O=C1C=C(c2ccccc2)C(O)(c2ccccc2)C1 (stereo unspecified)	101% (inactive)
Cc1cc(C)cc(OCC(=O)O)c1	101% (inactive)
Cc1cccc(C)c1NC(=S)/N=C\c1c(O)[nH]c(=O)[nH]c1=O	94% (inactive)
NNC(=O)N/N=C1\C(=O)N(c2nccs2)C(=O)C(=O)C1c1nc2ccccc2s1 (stereo unspecified)	103% (inactive)
O=[N+]([O-])c1c(O)c(CNCCCO)cc(CNCCCO)c1O	106% (inactive)
O=C1Nc2ccccc2/C1=C\c1ccccc1O	94.7% (inactive)
CN(C)c1ccc2c(N(C)C)cc(N(C)C)nc2c1	87.5% (inactive)
Cc1cccc(-[n+]2noc(N)n2)c1	86.3% (inactive)
O=S(Cc1ccccc1)/C(=C/NC(=S)Nc1cc(Cl)ccc1Cl)c1ccccc1 (stereo unspecified)	101% (inactive)
CCNC(=O)OCCc1c2ccccc2nc2ccccc12	109% (inactive)

SMILES	growth
CCCCn1cnc2c(=O)[nH]cnc21	104% (inactive)
Cc1cc(CC(=O)NCCO)n(CCO)c(=O)c1	104% (inactive)
CCCCCCCCCCC(=O)CCCCCCCCCC	92.1% (inactive)
NC(=S)c1c(N)n(C2OC(CO)C(O)C2O)c2ncnc(N)c12 (stereo unspecified)	5.93% (active)
NC(=S)N/N=C/c1ccc(OC(=O)COc2ccccc2)cn1	90.4% (inactive)
CCOC(=O)CNC(=O)Sc1ccc(C(C)(C)C)cc1	116% (inactive)
C[n+]1c(/C=C\C=C\N2CCCCC2)sc2ccccc21	-3.97% (active)
CCC(=O)C1C(=O)c2ccccc2C1=O	116% (inactive)
Cc1cc(NC(=O)c2ccccc2)c(Cl)cc1N	107% (inactive)
O=C1C=C[C@H](O)[C@@]2(CO)O[C@@H]12	115% (inactive)
Oc1cc(O)c2c(c1)O[C@H](c1ccc(O)c(O)c1)[C@@H](O)C2	109% (inactive)
C(=C\c1ccncc1)/c1ccncc1	120% (inactive)
CCOC(=O)c1cc(C)[nH]c(=O)c1C#N	95.4% (inactive)
NC(CCl)=NCC12CC3CC(CC(C3)C1)C2	24.2% (inactive)
COC1=C(OC)C(=O)C(SC/C=C(\C)CCCC(C)CCCC(C)CCCC(C)C)=CC1=O (stereo unspecified)	45.4% (inactive)
COc1ccc(Br)c2c1C(=O)CC2	112% (inactive)
N#C/C(=C\c1ccc(C#N)cc1)C(=O)c1ccccc1	109% (inactive)
CN1CCCN(C(c2ccccc2)c2ccc(Cl)cc2)CC1 (stereo unspecified)	110% (inactive)

System: IGROV1 ovarian
Assay: as above
Settings: 10 µM unless noted

SMILES	growth
CC(=O)N(C)N=Nc1ccc(C)cc1	152% (inactive)
COc1cc(C(=O)N2CCN(c3ccccc3)CC2)c2ccccc2n1	17.4% (inactive)
CCOC(=O)c1ccc(NC(=O)Nc2nccs2)cc1	-16.2% (active)
O=c1n(CC2CO2)c(=O)n(CC2CO2)n1CC1CO1 (stereo unspecified)	-4.87% (active)
CCCCCCCCCCCCSC1=C(Cl)C(=O)C(OC)=C(OC)C1=O	5.92% (active)
Cc1ccc(N2C(=O)c3cccc4c(N)c(S(=O)(=O)O)cc(c34)C2=O)cc1	35.6% (inactive)
S=C=Nc1ccc2ccccc2c1	117% (inactive)
Oc1cccnc1CN1CCCC1	102% (inactive)
O=C1C=C(c2ccccc2)C(O)(c2ccccc2)C1 (stereo unspecified)	107% (inactive)
Cc1cccc(C)c1NC(=S)/N=C\c1c(O)[nH]c(=O)[nH]c1=O	101% (inactive)
NNC(=O)N/N=C1\C(=O)N(c2nccs2)C(=O)C(=O)C1c1nc2ccccc2s1 (stereo unspecified)	93.2% (inactive)
O=[N+]([O-])c1c(O)c(CNCCCO)cc(CNCCCO)c1O	2.99% (active)
O=C1Nc2ccccc2/C1=C\c1ccccc1O	17.9% (inactive)
CN(C)c1ccc2c(N(C)C)cc(N(C)C)nc2c1	103% (inactive)
O=S(Cc1ccccc1)/C(=C/NC(=S)Nc1cc(Cl)ccc1Cl)c1ccccc1 (stereo unspecified)	95.8% (inactive)
CCCCn1cnc2c(=O)[nH]cnc21	115% (inactive)
Cc1cc(CC(=O)NCCO)n(CCO)c(=O)c1	108% (inactive)
NC(=S)c1c(N)n(C2OC(CO)C(O)C2O)c2ncnc(N)c12 (stereo unspecified)	-61.2% (active)
NC(=S)N/N=C/c1ccc(OC(=O)COc2ccccc2)cn1	54.6% (inactive)
CCOC(=O)CNC(=O)Sc1ccc(C(C)(C)C)cc1	74.9% (inactive)
c1ccc(Nc2ccccn2)nc1	114% (inactive)
Cc1cc(NC(=O)c2ccccc2)c(Cl)cc1N	33.3% (inactive)
O=C1C=C[C@H](O)[C@@]2(CO)O[C@@H]12	27.6% (inactive)
Oc1cc(O)c2c(c1)O[C@H](c1ccc(O)c(O)c1)[C@@H](O)C2	103% (inactive)
CCOC(=O)c1cc(C)[nH]c(=O)c1C#N	118% (inactive)
COC1=C(OC)C(=O)C(SC/C=C(\C)CCCC(C)CCCC(C)CCCC(C)C)=CC1=O (stereo unspecified)	-9.75% (active)

From PubChem BioAssay (NCI)
